Bioassay records: PubChem BioAssay, Sanford-Burnham Center for Chemical Genomics
tim23-1 inh: tim23-1 yeast growth inhibition | S. cerevisiae tim23-1 growth, BacTiter-Glo luminescence, 24 h | inhibition, % at 20 µM | 330,000 compounds, 1.3% hits;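 active means growth inhibition of the mutant yeast at or above 50%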;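 further: temperature-sensitive mutant grown at 25 °C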
TIM10 inh: TIM10 yeast growth inhibition | S. cerevisiae TIM10 strain growth, BacTiter-Glo luminescence, 24 h | inhibition, % at 10 µM | 330,000 compounds, 1.4% hits | AID 463195;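 active means inhibition of 40% or more at the single tested concentration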;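 further: wild-type TIM10 isogenic control strain grown at permissive 25 °C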
Mdm2 MdmX PPI: disrupts the human Mdm2-MdmX interaction; O15151+Q00987; inhibition, % at 8 µM; SaOS-2 split-luciferase Mdm2/MdmX complementation, luminescence; AID 485346; 330,000 compounds, 3% hits;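 active means inhibition of at least 50% at 8 µM in the primary screen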
tim10-1 inh: growth inhibitors of tim10-1 mutant yeast | S. cerevisiae tim10-1 ts strain growth, BacTiter-Glo, 24 h | AID 463190 | inhibition, % at 20 µM | 330,000 compounds, 2.2% hits;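 active means inhibition of at least 40%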;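 further: mutant grown at 25 °C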
MPTP block: inhibitors of mitochondrial permeability transition pore. inhibition, % at 10 µM. isolated mouse mitochondria, Ca2+ swelling absorbance, 30 min. 360,000 compounds, 1.4% hits. AID 602449;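 active means inhibition of 50% or more, scaled per plate between neutral and stimulator controls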
tim10-1 confirm: confirmation of tim10-1 mutant yeast growth inhibitors. shares compounds with tim10-1 inh. S. cerevisiae tim10-1 ts strain growth, BacTiter-Glo, 24 h. inhibition, % at 20 µM. 7,400 compounds, 56% hits. AID 463213;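 active means inhibition of yeast growth at or above a set limit in either of two repeat tests at 20 µM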;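 further: tim10-1 mutant grown at permissive 25 °C to find synthetic lethal compounds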
Hits are given with their value; 0 = inactive; - = not tested or not shown. Only some compounds are listed: those with a hit (about 6.3% of all), similar ones and a draw of the others.

SMILES	tim23-1 inh	TIM10 inh	Mdm2 MdmX PPI	tim10-1 inh	MPTP block	tim10-1 confirm
COc1ccccc1C(=O)O/N=C(/c1ccncc1)c1ccc([N+](=O)[O-])cc1	0	0	0	47	0	0
Cc1ccc(NS(=O)(=O)c2ccc(-c3coc(C)n3)cc2)c(Br)c1	0	0	0	57.4	0	0
O=C(c1cc(=O)c2ccccc2o1)N1CCN(c2cccc(Cl)c2)CC1	0	0	0	44.5	0	0
Cc1cc(N)n2ncc(-c3ccc(F)cc3)c2n1	0	0	0	50.0	0	38.8
Cc1ccc(-c2nc3ccc(C)cn3c2CC2CCCCC2)cc1	-	-	-	-	0	-
COc1cccc(OCC(O)CN2CCN(c3ccccn3)CC2)c1 (stereo unspecified)	0	0	0	0	0	-
COCCn1nnnc1C(c1cccc(C#N)c1)N1CCCCCC1 (stereo unspecified)	0	0	0	0	0	-
Clc1cccc(Cl)c1/C=C/c1ccn[nH]1	0	0	0	54.7	0	39.6
CCOC(=O)c1ccc(NC(=O)c2nc(S(=O)(=O)Cc3ccccc3)ncc2Cl)cc1	0	0	0	55	0	0
C=CCOc1cccn2c(N(C)C(=O)c3ccncc3)c(CC)nc12	-	-	-	-	0	-
NC(=O)COC(=O)c1ccc(Cl)c(S(=O)(=O)N(Cc2ccccc2)c2ccc(Cl)cc2)c1	0	0	0	41.5	0	32.2
O=C(O)c1cc2c(ncc3c(=O)n(-c4ccccc4)[nH]c32)s1	-	-	-	-	0	-
CCOC(=O)c1sc(NC(C)=O)cc1C	0	0	0	0	0	-
CCOC(=O)C1CCN(C(=O)c2ccc(OCC(=O)Nc3ccc(OCC)cc3)c(OC)c2)CC1	0	0	0	0	0	-
CC1(C(=O)NS(=O)(=O)c2ccc(Cl)cc2)CCN1C(=O)CCC1CCCC1 (stereo unspecified)	-	-	-	-	0	-
CCNC(=O)N(CC)C[C@H]1N[C@@](Cc2ccccc2)(C(=O)OC)[C@H]2C(=O)N(C)C(=O)[C@@H]12	0	0	0	0	0	-
COc1cc(CCC(=O)Nc2c(C(=O)N3CCN(c4ccccc4OC)CC3)oc3ccccc23)on1	0	0	0	42	0	0
CC(/C=C/c1cccc([N+](=O)[O-])c1)=N/NC(=O)c1cccnc1	0	0	0	40	0	0
CCCCN1c2ccccc2N(CCCO)c2cc(C)nnc21	0	0	0	44.8	0	0
CCn1ccnc1CN(C)Cc1cn(-c2cccc(C)c2)nc1-c1cccc(F)c1	0	0	0	0	0	-
CCOC(=O)C1(C)CCN1C(=O)COc1ccc(C(C)(C)C)cc1 (stereo unspecified)	-	-	-	-	0	-
CC(C)(C)NC(=O)CSc1ncnc2c1nnn2Cc1ccccc1Cl	0	0	0	48	0	0
CCOC(=O)c1csc(-c2ccc(COC(=O)c3ccccc3)o2)n1	-	-	-	-	0	-
CCc1nc(SCC(=O)N2CC(=O)Nc3ccccc32)c2c(C)c(C)sc2n1	0	0	0	0	0	-
COC(=O)c1ccc(-n2nc(C(F)(F)F)c3c2-c2ccoc2CC3)cc1	0	0	0	41.0	0	0
SMILES	tim23-1 inh	TIM10 inh	Mdm2 MdmX PPI	tim10-1 inh	MPTP block	tim10-1 confirm
CC1CCCCC1n1c(=S)[nH]c2ccccc2c1=O (stereo unspecified)	0	0	0	41.8	0	0
CC(=O)N1N=C(c2cccc([N+](=O)[O-])c2)OC1c1ccc(Cl)cc1Cl (stereo unspecified)	0	0	0	40.5	0	0
OC1(C#Cc2c(-c3ccsc3)oc3ccc(N4CCOCC4)cc23)CCCCC1	0	0	0	41.0	0	0
C=CCOC(=O)C1=C(C)N=C2SCCC(=O)N2C1/C=C/c1ccccc1 (stereo unspecified)	0	0	0	42.2	0	0
COc1cc(OC)c2c3c(c(C4CCCCC4)nc2c1)CCC3	0	0	0	51.8	0	30.1
O=S(=O)(Nc1cccc(-c2ccc(N3CCCCCC3)nn2)c1)c1ccc(C(F)(F)F)cc1	0	0	0	0	0	-
COc1ccc(Cl)cc1NC(=O)C1CCCN(c2ncnc3c2nc2n3CCCCC2)C1 (stereo unspecified)	0	0	0	55.8	0	0
CN(C(=O)c1ccc(NC(=O)Cc2ccc(NC(=O)C3CCCN(C(=O)CCc4ccccc4)C3)cc2)cc1)C1CCCC1 (stereo unspecified)	-	-	-	-	0	-
COCCN(C(=O)CSc1nnc(-c2ccc(F)cc2)n1N)c1c(N)n(CC(C)C)c(=O)[nH]c1=O	-	-	-	-	0	-
Cc1ccc(C(=O)N2CCN(c3cccc(Cl)c3)CC2)cc1C	0	0	0	50.2	0	0
COc1ccccc1NC(=S)NC(=O)C(C)(C)C	0	0	0	50	0	0
CC1(C(=O)NC2CCCCC2)CCC(=O)N1CCOc1ccccc1 (stereo unspecified)	-	-	-	-	0	-
Cc1ccc(Nc2cc(=O)n(C)c(=O)[nH]2)cc1C	-	-	-	-	0	-
COC(=O)c1cc(OC)c(OC)cc1NC(=O)CCN1C(=O)C2CCCCC2C1=O (stereo unspecified)	-	-	-	-	0	-
CN1c2ccsc2/C(=N/NC(=O)c2c(F)cccc2F)CS1(=O)=O	0	0	0	0	0	-
CC(C)c1ccc(NS(=O)(=O)c2ccc(-n3cccn3)cc2)cc1	0	0	0	45.4	0	0
O=c1c(-c2nnc(SCc3ccc(Cl)cc3)o2)cccn1Cc1ccccc1	0	0	0	46	0	0
CC(C)(C)c1ccc(OCCOc2ccc(C(C)(C)C)cc2NC=O)c(NC=O)c1	0	0	0	46.9	0	0
Cc1ccc(S(=O)(=O)N2CCCCC2)cc1C(=O)OC1CCCCC1=O (stereo unspecified)	0	0	0	40.6	0	0
O=C(C1CCN(S(=O)(=O)c2cccc3cccnc23)CC1)N1CC=C(c2ccccc2)CC1	0	0	0	43.3	-	0
COc1cc(C(=O)NC(=S)Nc2ccc(Cc3ccncc3)cc2)cc(OC)c1OC	0	0	0	47	0	35
Cc1cc(C)n(-c2nc(C)nc3sc4c(c23)CCC(C)C4)n1 (stereo unspecified)	0	0	0	42.3	0	0
COc1ccc(-c2cc(C(F)F)n3ncc(C(=O)N4CCc5ccccc5C4)c3n2)cc1	0	0	0	41.2	0	0
Cc1ccc(C)c(NS(=O)(=O)c2ccc(-c3coc(C)n3)cc2)c1	0	0	0	40.6	0	0
Cn1cc(C(=O)c2ccc(Cl)cc2Cl)cc1C(=O)N/N=C(\N)COc1ccc(F)cc1	0	0	0	0	0	-
CN(C)S(=O)(=O)N1CCC(Oc2ccc(C(=O)NC3Cc4ccccc4C3)cc2)CC1	0	0	0	44	0	0
COc1ccc(C(O)c2ncc(-c3ccccc3C)[nH]2)cc1F (stereo unspecified)	-	-	-	-	0	-
COc1cccc(-c2ccc3c(c2)C2CC3CCN2C(C)=O)c1 (stereo unspecified)	-	-	-	-	0	-
CN1OC[C@@H]2CN(C(=O)Nc3ccccc3)[C@H](c3ccc(N4CCCCC4)cc3)C[C@@H]21	-	-	-	-	0	-
